High-throughput results: PubChem, several laboratories
HIV RNase H inh – blocks HIV-1 RNase H cleavage of RNA/DNA duplex. RT-RNase H RNA/DNA duplex cleavage, fluorescence. 1.9% of 65,000 active. inhibition, % at 10 µM. P04585; in the data active = inhibition above about 50%
RmlC RmlD mix – inhibitors of RmlC and RmlD coupled enzymes; RmlC/RmlD coupled enzyme inhibition, 384-well mixture HTS; inhibition, % at 5.5 µM; 0.39% of 110,000 active; AID 1532; in the data active = inhibition above about 30%, passing the limit was not always enough
RmlCD fluor art – shows fluorescent artifact in RmlC/RmlD assay, dose-response counter-screen. RmlC/RmlD assay fluorescence artifact counter-screen. 96% of 360 active. calls only. shares compounds with RmlC RmlD mix. AID 1696; call rule not given here;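 also: compound alone with no enzyme and no substrates present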
* hit, by the source's call; i = inactive; · = no result shown; + = active, no number. The entries come from a sample that favours hits as a whole.

SMILES	HIV RNase H inh	RmlC RmlD mix	RmlCD fluor art
CC1(C)Cc2nc(NCCCO)c(C#N)cc2CO1	-11.5	44.2*	+
CC(C)OC(=O)CC(=O)CSc1nc2c(cc1C#N)CCCCC2	·	+	+
Cc1ccc(-n2c(N)c(C(=O)NCc3ccco3)sc2=S)cc1	·	-17.1	·
CCOC(=O)N1CCN(c2nc(C)c3c(n2)CC(C)CC3=O)CC1 (centres undefined)	-8.9	-12.5	·
Cc1cccc(NC(=O)c2ccccc2[N+](=O)[O-])n1	·	-0.6	·
CCC(=O)Nc1c(OC(=O)CC)ccc2c(C)cc(=O)oc12	-9.0	+	+
COc1ccc(C2N(S(=O)(=O)c3ccccc3)CCN2S(=O)(=O)c2ccc(C)cc2)cc1 (centres undefined)	·	-10.7	·
[O-]C1=N/[N+](=C/c2ccccc2Cl)CC1	·	17.7	·
CCN(CC)Cc1c(O)ccc2c(C)c(CC(=O)OC)c(=O)oc12	-1.2	109.7*	+
CCOC(=O)c1c(NC(=O)c2ccco2)sc2c1CCCCC2	-46.4	-4.4	·
CCOC(=O)CC(=O)CSc1nc(-c2cccnc2)ccc1C#N	4.8	·	+
CC(=O)n1nc(-c2ccccc2)nc1NCc1ccc(F)cc1	-9.5	-3.5	·
Brc1ccccc1-c1nnc2sc(-c3ccc4c(c3)OCCO4)nn12	-85.9	3.2	·
COC(=O)/C(=C/Nc1cccc2ccccc12)[N+](=O)[O-]	·	158.0*	+
Cc1c(C)c2cc(Cl)c(O)c(CN(C)C)c2oc1=O	-7.1	63.0*	+
Cc1nn(C(=O)c2cccc([N+](=O)[O-])c2)c(C)c1Sc1ccccc1	·	-7.3	·
CCOC(=O)C1=C(CSc2nc(C)ccc2C#N)OC(N)=C(C#N)C1c1cccc(OC)c1OC (centres undefined)	-1.0	0.1	·
Cc1ccc2cc(CNC(C)C)c(=O)[nH]c2c1	3.1	-3.0	·
Cc1c(CC(=O)O)c(=O)oc2cc(OCc3nn[nH]n3)ccc12	·	28.8	·
O=C(O)c1cc(-c2ccccc2)nc2ccccc12	-6.6	3.6	·
O=C(NCc1ccccc1)c1c(O)c2cccc3c2n(c1=O)CCC3	-35.4	-10.6	·
CC(C)CN(CC(C)C)C(=O)C12CCC(C)(C(=O)O1)C2(C)C (centres undefined)	·	-4.9	·
COc1ccc(-c2nnc3sc(COc4ccccc4)nn23)cc1	-1.7	0.7	·
C=CCc1ccc(OCCCCCN2CCOCC2)c(OC)c1	-3.4	14.0	·
CCOC(=O)c1cc2ccc(OC(=O)c3ccco3)cc2oc1=O	9.8	+	+
SMILES	HIV RNase H inh	RmlC RmlD mix	RmlCD fluor art
COc1ccc(C(c2nnnn2C2CCCC2)N2CCc3ccccc3C2)cc1OC (centres undefined)	-4.5	-13.1	·
Cc1cc(=O)oc2cc(OC(=O)CCN3C(=O)c4ccccc4C3=O)ccc12	·	·	+
Cc1cc(C(=O)OCCO)c(C#N)c(N)n1	-2.1	45.6*	+
CCCCCn1c(=O)[nH]c2cc(C(=O)NCCN(CC)CC)ccc2c1=O	-7.0	-13.6	·
CCC(=O)c1cc2c(C)cc(=O)oc2c(C)c1OC	·	-3.6	·
CCCCc1c(C)c(C#N)c2[nH]c3ccccc3n2c1=O	·	11.1	·
CC1=C(C#N)C(c2cccnc2)C2=C(CC(C)(C)CC2=O)N1 (centres undefined)	-3.7	58.6*	+
CCN(CC)c1ccc(/C=N/N2CCOCC2)cc1	·	-0.1	·
CS(=O)(=O)n1nc(-c2ccc(Cl)cc2)nc1SCc1ccccc1	·	6.2	·
Cc1cc(NC(=O)CCNS(=O)(=O)c2cc(Br)cnc2N)ccc1Br	·	-3.0	·
Cc1ccc(/C=c2\sc3nc(-c4ccco4)nn3c2=O)o1	29.6	-11.9	·
CCOC(=O)c1nn(-c2ccc(F)cc2)c2nc(CC(C)C)c(C#N)c(=O)n12	·	50.9*	+
Cc1cc(NC(=O)CSc2nc3ccccc3s2)no1	·	-11.9	·
CC(=O)Oc1ccc2cc(-c3nc4ccccc4n3C)c(=O)oc2c1	-1.9	·	+
CCC1=C(OC(=O)N(CC)CC)N2C(=O)OC(=NCC3CC3)[C@]2(Cc2ccccc2)[C@H]2C1=CC[C@H]1C(=O)N(CC)C(=O)[C@H]12	·	10.1	·
CC(=O)c1ccc(/C=C/c2nc3ccccc3n2C)o1	·	·	+
Cc1ccc(C)c(S(=O)(=O)Nc2ccccc2C(=O)Nc2ccccc2N2CCOCC2)c1	·	-1.5	·
CCOC(=O)CC(=O)CSc1nc(CC)c(C)cc1C#N	·	·	+
COC(=O)c1cc(=O)nc2sc3ccccc3n12	-5.7	-10.3	·
CC[C@@H](NS(=O)(=O)c1ccc(C)cc1)C(=O)Oc1ccc2c3c(c(=O)oc2c1)CCC3	·	·	+
COCCCNC(=O)c1ccc2nc3ccccc3c(=O)n2c1	-4.9	34.0*	+
CCc1ccc(NC(=O)C(CC)Sc2nc3cc4c(cc3c(=O)n2Cc2ccco2)OCO4)cc1 (centres undefined)	·	12.9	·
C[C@@H]1C=C(C(=O)NCc2nc3ccccc3[nH]2)O[C@H](OCCCCO)C1	·	14.3	·
CC1(C)CC(=O)C=C(c2cccs2)C1	·	9.0	·
CCOC(=O)c1ccc(-c2c(C(=O)OCC)oc3cc(O)c(CC)cc3c2=O)o1	-6.1	1.0	·
SMILES	HIV RNase H inh	RmlC RmlD mix	RmlCD fluor art
CCOC(=O)N1CCN(C(=O)CN(c2cc(Cl)ccc2OC)S(=O)(=O)c2ccccc2)CC1	-9.4	-10.2	·
CCOC(=O)c1cnn(-c2ccccc2)c1-n1cccc1C(=O)C(=O)Nc1ccccc1	·	0.3	·
O=C(Nc1ccc(-c2nc3cc(NC(=O)c4cccs4)ccc3o2)cc1)c1cccs1	·	92.8*	+
COc1ccc2c(c1)-c1ccccc1S(=O)(=O)N2C(C)=O	-18.1	131.5*	+
CCOCCn1c(SCc2ccc(F)cc2)nc2c1c(=O)[nH]c(=O)n2C	-23.6	-6.6	·
O=C(Nc1cccc(-c2cn3cccnc3n2)c1)c1ccco1	-0.9	32.9	·
O=C(O)c1cccc(NC(=O)c2cccc(S(=O)(=O)N3CCCCC3)c2)c1	-9.3	6.1	·
Cc1cccn2c(=O)c3cc(C#N)c(=O)n(-c4c(C)n(C)n(-c5ccccc5)c4=O)c3nc12	1.5	10.0	·
CC(C)(C)N1C(=O)Cc2c1nc(N)c1c(N)nc(N3CCCCC3CO)c(C#N)c21 (centres undefined)	-19.4	34.5*	+
CCOC(=O)/C(N=Nc1c(Br)cc(Br)cc1Br)=C(\C)O	·	9.5	·
O=C(/C=C/c1ccco1)NC(=S)Nc1ccc(Cl)cn1	·	16.4	·
N#Cc1c(N)n(CCNC(=O)c2cccs2)c2nc3ccccc3nc12	-10.7	37.4*	+
CC1(C)CCCN(C(=O)c2coc(=O)c(Br)c2)C1	19.5	54.0*	+
Cc1c(O)c(CN2CCCC(C)C2)cc2c3c(c(=O)oc12)CCC3 (centres undefined)	2.4	·	·
CC(Oc1ccc2oc(-c3ccccc3)c(C(=O)O)c2c1)C(=O)O (centres undefined)	-2.5	58.0*	+
Cc1cc2oc3cc(NCCC4CCCN4C)ccc3c(=O)c2cc1C (centres undefined)	·	68.2*	+
Cc1ccc(CN(Cc2cccnc2)C(=O)CN2C(=O)COc3ccccc32)o1	-6.2	3.1	·
CN(CCO)c1nc(N)c2c(N)nc3c(c2c1C#N)CC(=O)N3C1CCCC1	·	30.2*	+
Cn1c(=O)c2cc(NC(=O)c3ccccc3Cl)c(=O)oc2n(C)c1=O	-5.1	-27.1	·
Cc1ccc(C(=O)O)cc1N=Cc1cc(Br)cc(Br)c1O	·	·	+
CC1CCCN(C(=O)C(Cc2ccccc2)n2cccc2)C1 (centres undefined)	-6.4	-8.1	·
Cc1ccc2nc3c(cc(C(=O)NCC4CCCO4)c(=N)n3CCCOC(C)C)c(=O)n2c1 (centres undefined)	0.7	126.0*	+
COc1ccc(Oc2cc(C(F)(F)F)cnc2C(N)=O)cc1	·	5.4	·
